PubChem BioAssay (Tox21)
Records with an inconclusive call do not appear. Active and inactive are the calls of the source. Unless noted, calls follow the shape of the dose curve; as a rule, active = well fitted curve in the direction sought with a large enough effect in the repeat runs; inconclusive = weak or mixed curves; inactive = no such curve, though single readings can be large; an effect the other way counts as inactive or inconclusive.

Key:
[1] = A CellTox Green Cytotoxicity Assay to monitor cytotoxicity in HepG2 cells - 8 hour (AID 1224890); also: nearly all actives have a fitted effect of over 45% in size
How it was run: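 Using 1536-well format, dye-containing HepG2 suspension was seeded, allowed 5 h at 37 C/5% CO2, dosed by pintool with compounds, positive and negative controls, and imaged for fluorescence across 40 h.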

[2] = qHTS assay to identify small molecule antagonists of the estrogen receptor alpha (ER-alpha) signaling pathway using the BG1 cell line in the presence of 0.1 nM 17-beta-estradiol - cell viability counter screen (AID 1259241); also: nearly all actives have a fitted effect of over 40% in size
How it was run: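 Live-cell protease activity (CellTiter-Fluor fluorescence, 30 min) was read in the same wells after VM7Luc4E2 cells had been exposed to compounds with 0.1 nM 17beta-estradiol for 22 hr at 37C.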

[3] = qHTS assay to identify small molecule antagonists of the androgen receptor (AR) signaling pathway using the MDA cell line in the presence of 0.5 nM R1881 - cell viability counter screen (AID 1259242); also: nearly all actives have a fitted effect of over 45% in size
How it was run: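 Viability of MDA-kb2 cells was multiplexed with the luciferase AR readout; after 16 hr with compounds and R1881 at 0.5 nM final, CellTiter-Fluor fluorescence was recorded.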

[4] = target: Androgen receptor (Homo sapiens) (UniProt P10275); experiment: qHTS assay to identify small molecule antagonists of the androgen receptor (AR) signaling pathway using the MDA cell line in the presence of 0.5 nM R1881 (AID 1259243); also: nearly all actives have a fitted effect of over 50% in size
How it was run: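 Reporter cells cultured without CO2 receive test chemicals, then 0.5 nM R1881 final; after 16 hr at 37C, ONE-Glo is added and light output recorded.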

[5] = target: Estrogen receptor (Homo sapiens) (UniProt P03372); experiment: qHTS assay to identify small molecule antagonists of the estrogen receptor alpha (ER-alpha) signaling pathway using the BG1 cell line in the presence of 0.1 nM 17-beta-estradiol (AID 1259244); also: nearly all actives have a fitted effect of over 50% in size
How it was run: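 Estradiol at 0.1 nM (final) stimulates the endogenous ER-alpha of VM7Luc4E2 cells carrying an ERE-driven luciferase; compounds are co-incubated 22 h at 37C and luciferase output quantified by luminescence.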

[6] = qHTS assay to identify small molecule HDAC inhibitors (AID 1259364);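 also: wild-type HCT-116 cells with endogenous class I/II HDAC activity; top concentration of the series differs between compounds; nearly all actives have a fitted effect of over 45% in size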
How it was run: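 Read-out: luminescence of HDAC-Glo I/II reagent, 30 min RT, reflecting class I/II deacetylase activity in whole HCT-116 cells pre-exposed 2 h to DMSO-dissolved compounds.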

[7] = qHTS assay to identify small molecule HDAC inhibitors - cell viability counter screen (AID 1259365); also: series mostly up to about 92 µM; nearly all actives have a fitted effect of over 50% in size
How it was run: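 HCT-116 (wild type), 1,500 cells/well, overnight 37C/5% CO2; compound in DMSO 2hr; CellTiter-Glo 30min RT; luminescence read.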

[8] = qHTS assay to identify small molecule agonists of the sonic hedgehog signaling (Shh) pathway - cell viability counter screen (AID 1259366); also: nearly all actives have a fitted effect of over 50% in size
How it was run: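 CellTiter-Fluor fluorescence read-out, 1 hr at 37C, added after 23hr compound exposure. Cells: 3T3 Gli1-Luc, an NIH/3T3 clone with stably integrated Gli1-Luc reporter, plated 4hr before compound.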

[9] = qHTS assay to identify small molecule antagonists of the sonic hedgehog signaling (Shh) pathway - cell viability counter screen (AID 1259367); also: nearly all actives have a fitted effect of over 55% in size
How it was run: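 Using CellTiter-Fluor, viability of Gli1-Luc reporter 3T3 cells is read by fluorescence in the wells used for the Shh luciferase assay. Treatment lasts 23 hr with conditioned medium, then reagent 1 hr at 37C.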

[10] = qHTS assay to identify small molecule phospholipidosis (PLD) inducers (AID 1259344; active = well fitted curve in the direction sought with a large enough effect; an effect the other way counts as inactive or inconclusive)
How it was run: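 Fluorescent phospholipid staining (LipidTOX Red) measured by automated microscopy in fixed HepG2 cells after 24 h treatment; nuclei counterstained with Hoechst 33342; amiodarone as reference inducer.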
% is scaled to controls: 0 for no effect and ±100 for the full control effect.

Estrogen receptor (Homo sapiens), sequence (P03372 whole entry, looked up): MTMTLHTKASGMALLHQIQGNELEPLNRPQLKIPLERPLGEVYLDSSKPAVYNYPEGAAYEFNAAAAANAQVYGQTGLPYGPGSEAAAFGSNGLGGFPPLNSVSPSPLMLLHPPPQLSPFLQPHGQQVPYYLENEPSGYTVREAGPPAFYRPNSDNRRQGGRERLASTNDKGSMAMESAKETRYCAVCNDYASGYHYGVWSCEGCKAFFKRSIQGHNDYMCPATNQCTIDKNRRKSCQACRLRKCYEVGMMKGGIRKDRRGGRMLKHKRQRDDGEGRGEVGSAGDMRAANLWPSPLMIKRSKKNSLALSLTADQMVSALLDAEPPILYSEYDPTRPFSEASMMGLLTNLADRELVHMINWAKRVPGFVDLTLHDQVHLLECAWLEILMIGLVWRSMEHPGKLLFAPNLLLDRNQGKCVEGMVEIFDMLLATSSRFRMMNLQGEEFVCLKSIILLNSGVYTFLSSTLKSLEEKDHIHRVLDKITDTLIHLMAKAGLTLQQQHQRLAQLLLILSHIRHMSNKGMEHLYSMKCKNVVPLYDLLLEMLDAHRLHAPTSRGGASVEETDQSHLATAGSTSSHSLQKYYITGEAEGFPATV
Androgen receptor (Homo sapiens), sequence (P10275 whole entry, looked up): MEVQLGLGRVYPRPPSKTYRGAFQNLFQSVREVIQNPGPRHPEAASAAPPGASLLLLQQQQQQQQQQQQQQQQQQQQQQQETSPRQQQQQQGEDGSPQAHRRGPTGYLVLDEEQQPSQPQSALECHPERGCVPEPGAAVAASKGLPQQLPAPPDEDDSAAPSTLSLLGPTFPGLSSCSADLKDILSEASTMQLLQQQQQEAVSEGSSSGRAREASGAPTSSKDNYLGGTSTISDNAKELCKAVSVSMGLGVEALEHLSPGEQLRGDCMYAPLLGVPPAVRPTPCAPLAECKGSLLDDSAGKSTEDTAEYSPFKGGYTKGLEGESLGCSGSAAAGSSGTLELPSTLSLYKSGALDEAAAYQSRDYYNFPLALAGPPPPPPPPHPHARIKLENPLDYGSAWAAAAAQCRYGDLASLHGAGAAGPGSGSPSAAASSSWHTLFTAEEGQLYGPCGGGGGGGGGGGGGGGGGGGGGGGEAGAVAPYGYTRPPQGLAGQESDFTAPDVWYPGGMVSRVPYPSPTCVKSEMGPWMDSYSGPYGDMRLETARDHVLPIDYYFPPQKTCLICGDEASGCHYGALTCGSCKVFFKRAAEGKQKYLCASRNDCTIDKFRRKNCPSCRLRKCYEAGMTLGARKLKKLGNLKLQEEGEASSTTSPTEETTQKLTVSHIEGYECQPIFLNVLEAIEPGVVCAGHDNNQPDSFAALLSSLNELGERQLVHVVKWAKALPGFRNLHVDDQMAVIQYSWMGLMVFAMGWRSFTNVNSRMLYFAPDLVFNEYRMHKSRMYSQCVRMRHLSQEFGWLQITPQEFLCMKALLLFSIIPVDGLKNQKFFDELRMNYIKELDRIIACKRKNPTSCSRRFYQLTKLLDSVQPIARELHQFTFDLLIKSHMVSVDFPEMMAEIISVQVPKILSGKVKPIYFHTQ

CC(C)(CC(=O)O)C(=O)O
inactive: Potency [1] | outcome [2] | Potency [3] | Potency [4] | outcome [5] | Potency [6] | outcome [7] | Potency [8] | Potency [9]

Cc1cnc(NS(=O)(=O)c2ccc(N)cc2)nc1
inactive: Potency [1] | outcome [2] | Potency [3] | Potency [4] | outcome [5] | Potency [6] | outcome [7] | Potency [8] | Potency [9]

c1ccc([C@H]2CN3CCSC3=N2)cc1
inactive: Potency [1] | outcome [2] | Potency [3] | outcome [5] | Potency [10] | Potency [6] | outcome [7] | Potency [8] | Potency [9]

CC(=O)Nc1ccc(S(N)(=O)=O)cc1
inactive: Potency [1] | outcome [2] | Potency [3] | Potency [4] | outcome [5] | Potency [6] | outcome [7] | Potency [8] | Potency [9]

CC(NC(CCc1ccccc1)C(=O)O)C(=O)N1C(=O)N(C)CC1C(=O)O (stereo unspecified)
inactive: Potency [1] | outcome [2] | Potency [3] | Potency [4] | Potency [6] | outcome [7] | Potency [8] | Potency [9]

CC1(C)CO[C@@H](CC(=O)O)CN1
inactive: Potency [1] | outcome [2] | Potency [3] | outcome [5] | Potency [10] | Potency [6] | outcome [7] | Potency [8] | Potency [9]

Cc1nc2c([nH]1)c(=O)n(C)c(=O)n2Cc1ccco1
inactive: Potency [1] | outcome [2] | Potency [3] | outcome [5] | Potency [10] | Potency [6] | outcome [7] | Potency [8] | Potency [9]

CCCCC(CC)COC(=O)c1ccccc1O (stereo unspecified)
inactive: Potency [1] | outcome [2] | Potency [3] | outcome [5] | Potency [10] | Potency [6] | outcome [7] | Potency [8] | Potency [9]

Nc1c2c(nc3ccccc13)CCCC2O (stereo unspecified)
inactive: Potency [1] | outcome [2] | Potency [3] | outcome [5] | Potency [10] | Potency [6] | outcome [7] | Potency [8] | Potency [9]

NS(=O)(=O)c1cc(C(=O)O)cc(N2CCCC2)c1Oc1ccccc1
inactive: Potency [1] | outcome [2] | Potency [3] | outcome [5] | Potency [10] | Potency [6] | outcome [7] | Potency [8] | Potency [9]

CN1CCN(c2cc3c(cc2F)c(=O)c(C(=O)O)cn3-c2ccc(F)cc2)CC1
inactive: Potency [1] | outcome [2] | Potency [3] | Potency [4] | Potency [10] | Potency [6] | outcome [7] | Potency [8] | Potency [9]

CCn1ccnc1CC1COc2ccccc2O1 (stereo unspecified)
inactive: Potency [1] | outcome [2] | Potency [3] | Potency [4] | outcome [5] | Potency [10] | Potency [6] | outcome [7] | Potency [8] | Potency [9]

NC(=O)COCCN1CCN(C(c2ccccc2)c2ccc(Cl)cc2)CC1 (stereo unspecified)
inactive: Potency [1] | outcome [2] | Potency [3] | Potency [4] | outcome [5] | PLD induction [10] -1.34% [at 1.53 µM] | Potency [6] | outcome [7] | Potency [8] | Potency [9]

NS(=O)(=O)c1cc(C(=O)NN2C[C@H]3[C@H]4CCC(C4)[C@H]3C2)ccc1Cl
inactive: Potency [1] | outcome [2] | Potency [3] | Potency [4] | outcome [5] | Potency [6] | outcome [7] | Potency [9]

FC1(F)C(F)(F)C(F)(F)C2(F)C(F)(F)C(F)(F)C(F)(F)C(F)(F)C2(F)C1(F)F (stereo unspecified)
inactive: Potency [1] | outcome [2] | Potency [3] | Potency [4] | outcome [5] | Potency [10] | Potency [6] | outcome [7] | Potency [8] | Potency [9]

CC1(C)C(O)C(C)(C)C1O (stereo unspecified)
inactive: Potency [1] | outcome [2] | Potency [3] | Potency [4] | outcome [5] | Potency [6] | outcome [7] | Potency [8] | Potency [9]

CCOC(=O)c1cccc(N)c1
inactive: Potency [1] | outcome [2] | Potency [3] | outcome [5] | Potency [10] | Potency [6] | outcome [7] | Potency [8] | Potency [9]

CN1N=C(C(N)=O)CCC1=O
inactive: Potency [1] | outcome [2] | Potency [3] | Potency [4] | outcome [5] | Potency [6] | outcome [7] | Potency [8] | Potency [9]

O=C(O)COc1nn(Cc2ccccc2)c2ccccc12
inactive: Potency [1] | outcome [2] | Potency [3] | Potency [4] | outcome [5] | Potency [10] | Potency [6] | outcome [7] | Potency [8] | Potency [9]

OC1CCCCC1c1ccccc1 (stereo unspecified)
inactive: Potency [1] | outcome [2] | Potency [3] | Potency [4] | outcome [5] | Potency [6] | outcome [7] | Potency [8] | Potency [9]

O=S(O)CO
inactive: Potency [1] | outcome [2] | Potency [3] | Potency [4] | outcome [5] | Potency [10] | Potency [6] | outcome [7] | Potency [8] | Potency [9]

NS(=O)(=O)c1ccc(C(=O)O)cc1
inactive: Potency [1] | outcome [2] | Potency [3] | Potency [4] | outcome [5] | Potency [10] | Potency [6] | outcome [7] | Potency [8] | Potency [9]

c1cnc(N2CCN(Cc3ccc4c(c3)OCO4)CC2)nc1
inactive: Potency [1] | outcome [2] | Potency [3] | outcome [5] | Potency [10] | Potency [6] | outcome [7] | Potency [8] | Potency [9]
